Experimental data published in PubChem BioAssay (NCI).
Compounds without any hit were thinned out: in the full panel of roughly 83,000, 20% have a hit.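 Compound tested at a single concentration for 48 hours in 96-well plates; a percent growth value below 10 was scored as active.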 Calls of active or inactive are those of the source.

The compounds below were run on HL-60(TB) leukemia (assay: NCI-60 one-dose screen, 48 h (100 = growth as untreated, 0 = no growth, -100 = all killed)). Settings: 10 µM unless noted.

| Structure (SMILES) | growth |
| --- | --- |
| O=C(COc1ccc(C2SCC(=O)N2c2ccc(F)cc2)cc1)c1ccccc1 (configuration not stated) | 98.6% (inactive) |
| COc1ccc(NC2=C(Cl)C(=O)C(C)=C(C)C2=O)cc1 | 37.4% (inactive) |
| N/C(=N\c1nc2c(Cl)cc(Cl)cc2s1)C(Cl)(Cl)Cl | 4.49% (active) |
| Cc1ccc(C2=Nn3c(nnc3-c3ccccc3)SC2)cc1 | 7.74% (active) |
| O=C(Nc1ccc(Br)cc1)Nc1nc2ccc([N+](=O)[O-])cc2s1 | -44.3% (active) |
| O=C(c1ccc(Cl)cc1)C1[C@H](c2ccc(Cl)cc2)[C@@H](c2ccccc2)NC12C(=O)Nc1ccc(Br)cc12 (some centres not stated) | 22.3% (inactive) |
| Clc1cccc(/C=N/Nc2nc(N/N=C/c3cccc(Cl)c3)nc(N3CCCCC3)n2)c1 | 97% (inactive) |
| CCCCCc1ccc(S(=O)(=O)Nc2cccc(-c3csc(NCCN4CCN(C)CC4)n3)c2)cc1 | 0.22% (active) |
| CN1CCN(c2ccc(Nc3nc(NCCNS(=O)(=O)c4ccccc4)c4sccc4n3)cc2)CC1 | 103% (inactive) |
| Cn1cc(CNc2nc3ccc(OC/C(=C/F)CN)cc3o2)ccc1=O | 101% (inactive) |
| C#CCOC(=O)[C@@H]1CCCN1CC#C | 85.3% (inactive) |
| COc1ccc(/C=N/NC(=O)c2[nH]c3ccc(Br)cc3c2-c2ccccc2)s1 | -44.2% (active) |
| COc1cccc(/C=C/C(=O)c2ccc(NC(=O)COc3cccc4cccnc34)cc2)c1 | 80.5% (inactive) |
| C#CCN(C)CCCOc1ccc(NC(=O)CCCCCCCCC(=O)NO)cc1Cl | 28.6% (inactive) |
| CN(C)CCCOc1c2ccc(Cl)cc2nc2c1oc1ccccc12 | -19.3% (active) |
| CC/C(=C/c1cc(OC)ccc1O)c1ccc2cc(OC)ccc2[o+]1 | 6.9% (active) |
| O=S(=O)(Nc1ccc(C2CC2)cc1)c1ccc(-c2cnc(C3CC3)o2)cc1 | 38.9% (inactive) |
| Cc1cc(=O)oc2cc(OCCCOc3ccc(/C=C/C(=O)Nc4ccc(Cl)cc4)cc3)ccc12 | 86.1% (inactive) |
| O=C(Nc1cc(C(F)(F)F)cc(C(F)(F)F)c1)Nc1ccc2oc(=O)ccc2c1 | -24.3% (active) |
| CN1CCN(c2ccc(Nc3nc(NCCCNS(=O)(=O)c4ccccc4)c4sccc4n3)cc2)CC1 | -32.9% (active) |
| Cc1ccc(C(=O)CSc2nnc(-c3ccc(-c4ccc(Cl)cc4)nc3C)o2)cc1 | 103% (inactive) |
| COc1ccc(NC2=CC(=O)C(C)=C(C)C2=O)cc1 | 80.2% (inactive) |
| NS(=O)(=O)c1ccc(-n2cc(CC=O)nn2)cc1 | 105% (inactive) |
| Cc1nn(-c2ccccc2)c2ncnc(N/N=C/c3cccc(O)c3)c12 | 35.3% (inactive) |
| CC(C)(C)Nc1nc2c(OCCc3ccccc3)cccn2c1-c1ccc(O)cc1 | -9.89% (active) |
| NC(N)=Nc1ccc(Nc2cccc(Oc3ccc(Cl)c(C(F)(F)F)c3)c2)cn1 | -67.4% (active) |
| Cc1ncn(-c2ccc(/C=N/Nc3ccnc4cc(Cl)ccc34)cc2)c1C | -40.4% (active) |
